Source: PubChem BioAssay
Vaccinia mCherry: vaccinia inhibition (mCherry reporter) | Vaccinia virus mCherry reporter infection, fluorescence | Potency, µM (series often up to 36.5 µM), hits mostly inhibitors | 310,000 compounds, 0.63% hits; calls by dose curve; tested in A549 cells; also: nearly all actives have a fitted effect of over 35% in size
Vaccinia Venus: vaccinia inhibition (Venus reporter). Potency, µM (titrated, usually from 36.5 µM), usual class: inhibitors. Vaccinia virus Venus reporter expression, fluorescence. 330,000 compounds, 0.46% hits; calls by dose curve; tested in A549 cells; also: nearly all actives have a fitted effect of over 30% in size
HCV inh: blocks hepatitis C virus | Huh7.5.1 HCVcc-Cre infection, luciferase reporter, 44 h | Potency, µM (top dose mostly 41.8 µM), hits mostly inhibitors | 340,000 compounds, 3.4% hits; active = well fitted inhibition curve with a large enough effect; inconclusive = small, poorly fitted or top-dose-only effect, or another doubt; inactive = no such curve, though single readings can be large or run the other way
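Cells (1,000/well) were plated 4 h before compound, then infected with HCVcc-Cre virus (~0.5 moi). After 44 h further culture, infection was read as luciferase luminescence following a 15 min substrate incubation at room temperature.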
Of the large screens only hits and unclear results are named; the others gave an inactive call. Only some compounds are listed: those with a hit (about 3.3% of all), similar ones and a draw of the others.

CN1CCN(C2Cc3ccccc3Sc3cc(C(F)(F)F)ccc32)CC1 (stereo not given)	Vaccinia mCherry inconclusive, HCV inh 11.2µM
C/C(CC(=O)Nc1ccc(Cl)c(C(F)(F)F)c1)=N\NC(=O)c1ccccc1O	Vaccinia mCherry 10µM, Vaccinia Venus inconclusive
N#Cc1c(-c2ccccc2)c(-c2ccccc2)n(Cc2ccco2)c1NC(=O)c1cccs1	HCV inh 2.8µM
Cc1ccccc1Nc1c(C)c(C)nc2ncnn12	HCV inh 11.2µM
CN1CCC(=C(c2ccccc2)c2ccc(Br)cc2)CC1	HCV inh 8.9µM (no result: Vaccinia mCherry, Vaccinia Venus)
CCOC(=O)C1CCCN(S(=O)(=O)c2ccc(Cl)nc2)C1 (stereo not given)	Vaccinia mCherry 14.1µM, Vaccinia Venus inconclusive
COCCNC(=O)CSc1nc2cc3c(cc2c(=O)n1CCCCCC(=O)NCCc1ccc(OC)c(OC)c1)OCO3	none (no result: HCV inh)
O=C(O)CCCCNCc1ccccc1	none
CC(C)(C)N(NC(=O)Nc1ccc(Cl)c(Cl)c1)C(=O)c1ccccc1	Vaccinia Venus 12.6µM, HCV inh inconclusive
Cc1ccc(C)c(CSc2c(C(C)C)cnc3c2c(=O)n(C)c(=O)n3C)c1	none (no result: HCV inh)
CN1CCN(CC(O)(c2ccc(Cl)cc2)c2ccc(Cl)cc2)CC1	HCV inh 3.2µM
O=C(NCCC1CCCCN1S(=O)(=O)c1cccs1)C(=O)Nc1ccccc1F (stereo not given)	HCV inh 8.91µM
COc1cc(CNc2ccc3[nH]c(=O)[nH]c3c2)ccc1OCc1ccccc1Cl	Vaccinia mCherry inconclusive
O=C(Oc1ccc(C(=S)N2CCOCC2)cc1)c1ccc([N+](=O)[O-])cc1[N+](=O)[O-]	none (no result: Vaccinia mCherry, Vaccinia Venus)
CCOC(=O)C1CCN(S(=O)(=O)c2cc(C(=O)OC)n(C)c2)CC1	none
CCCS(=O)(=O)NC(=O)C1(C)CCCN(C(=O)c2cccnc2Oc2ccccc2)C1 (stereo not given)	none (no result: HCV inh)
CC(Sc1nnc(-c2ccccc2)n1C)C(=O)NCc1ccco1 (stereo not given)	none (no result: HCV inh)
O=C(NCc1cccc(Br)c1)c1cccn1-c1nnc(N2CCCCC2)s1	none (no result: HCV inh)
O=C(NC(=S)Nc1ccc(Br)c(Cl)c1)C1CC1	HCV inh 10µM (no result: Vaccinia mCherry, Vaccinia Venus)
CCOc1ccc(-c2cc(C(=O)NCCc3ccc(C)cc3)c3ccccc3n2)cc1	none (no result: HCV inh)
CC1CCC(NC(=O)CSc2nnnn2C)CC1 (stereo not given)	none (no result: Vaccinia mCherry, Vaccinia Venus)
CCc1cnc2c(c1SCC(=O)Nc1ccc(OC)c(OC)c1)c(=O)n(C)c(=O)n2C	none (no result: HCV inh)
COc1cccc(CN2CCCN(CC(=O)Nc3ccc4c(c3)OCCO4)S2(=O)=O)c1	none (no result: HCV inh)
C/C(CC(=O)Nc1ccc(Cl)c(C(F)(F)F)c1)=N\NC(N)=S	Vaccinia mCherry 18µM, Vaccinia Venus inconclusive, HCV inh 6.3µM
COc1ccc(CCNC(=O)c2cccc(S(=O)(=O)N3CCCCCC3)c2)cc1	none (no result: Vaccinia mCherry, Vaccinia Venus)
Cc1ccccc1OCCCCn1c(-c2ccc(Cl)cc2)nc2ccccc2c1=O	none (no result: HCV inh)
COc1ccc(Cn2ccnc2SCC(=O)NCc2ccccc2)cc1	none (no result: HCV inh)
O=C(Nc1ccccc1F)c1ccc(COc2ccc(Cl)cc2Cl)o1	HCV inh inconclusive
Cc1ccc(NC(=O)c2cccs2)cc1	none
Cc1cc(C)c(NC(=O)CNC(=O)c2cc([N+](=O)[O-])ccc2N2CCOCC2)c(C)c1	HCV inh 25µM
CCNC(=S)/N=C(/Nc1ccccc1)Nc1nc(C)cc(C)n1	Vaccinia mCherry inconclusive, HCV inh inconclusive
COc1cccc(C(=O)NCCS(=O)(=O)NC2CCCC2)c1	none
CCCn1c(SCC(=O)c2ccc3c(c2)OCCO3)n[nH]c1=O	none
Nc1nc(NCc2ccccc2Cl)c2[nH]cnc2n1	none (no result: HCV inh)
COc1ccc(CN2CCNC(=O)C2CC(=O)NCc2cc(C)n(C)n2)c(F)c1 (stereo not given)	none
Cc1[nH]c2ccccc2c1/C=N/n1cnnc1	none
O=[N+]([O-])c1ccc(N2CCN(c3ccccc3F)CC2)nc1	none
C=CCOc1ccccc1CNc1ccc2c(c1)OCCO2	HCV inh inconclusive
CCOC(=O)c1[nH]c2ccc(OC)cc2c1NC(=S)N1CCN(c2cccc(C)c2C)CC1	Vaccinia mCherry inconclusive, Vaccinia Venus inconclusive, HCV inh 10µM
CC(=O)Nc1nc(-c2ccccc2)nc(-c2ccccc2OC(C)=O)n1	Vaccinia mCherry inconclusive, Vaccinia Venus inconclusive, HCV inh 2.8µM
O=C(C[n+]1ccccc1)c1cccc([N+](=O)[O-])c1	none (no result: HCV inh)
O=C(Nc1ccc(NC(=O)c2cccs2)cc1)c1ccc(Br)cc1	none (no result: HCV inh)
CCc1ccccc1S(=O)(=O)Cc1ccc(C(=O)NCCc2ccc(Cl)cc2)o1	none (no result: HCV inh)
O=C(Cc1ccc(-c2ccccc2)cc1)NO	none (no result: HCV inh)
CNc1c(Br)cc(C(O)C2=CCc3ccccc32)cc1Br (stereo not given)	none (no result: HCV inh)
C/C(=N\NC(=S)NC(C)C)c1ccccc1OC(F)F	HCV inh 14.1µM
O=C1C=C2C(=CCOC2O)O1 (stereo not given)	Vaccinia mCherry 11µM, Vaccinia Venus 11µM (no result: HCV inh)
Cc1ccc2c(C)c(C)c(=O)n(C)c2c1	HCV inh inconclusive
CC(=O)Oc1ccc(OC(C)=O)c(SCCCCCN2CCOCC2)c1	HCV inh 11.2µM (no result: Vaccinia mCherry, Vaccinia Venus)
COc1cccc2c1CCC1CC(=O)CC[C@@]21C (stereo not given in full)	none (no result: HCV inh)
CCOCCn1ccc2c(OCC(=O)Nc3cc(C(F)(F)F)ccc3Cl)cccc2c1=O	none (no result: HCV inh)
O=C(O)c1cc(O)c2c(c1)[C@@H]([C@H]1c3cc(C(=O)O)cc(O)c3C(=O)c3c(O[C@@H]4O[C@H](CO)[C@@H](O)[C@H](O)[C@H]4O)cccc31)c1cccc(OC3O[C@H](CO)[C@@H](O)[C@H](O)[C@H]3O)c1C2=O (stereo not given in full)	none
CC(=O)Nc1ccc(NC(=O)c2ccc(NS(=O)(=O)c3cccc4cccnc34)cc2)cc1	none
O=C(Nc1ccc(N2CCN(c3ncccc3C(F)(F)F)CC2)nc1)c1cccs1	Vaccinia mCherry 14µM, Vaccinia Venus 20µM, HCV inh 11µM
CCSc1nc(-c2cccs2)nc2ccccc12	HCV inh 3.98µM
CCOC(=O)/C=C/C(=O)Nc1ccccc1-c1ccccc1NC(=O)/C=C/C(=O)OCC	HCV inh 13µM
CC1CCC(NC(=O)c2ccc3c(c2)N(Cc2cccc(Cl)c2)C(=O)c2ccccc2S3(=O)=O)CC1 (stereo not given)	none (no result: HCV inh)
Cc1nc2ccc(NC(=O)c3ccc(Cl)s3)cc2s1	HCV inh inconclusive
COc1ccccc1NC(=O)CCn1nc(-c2ccccc2)c2ccccc2c1=O	none (no result: HCV inh)
COc1ccccc1Nc1nc(NCC2CCCO2)c2ccccc2n1 (stereo not given)	HCV inh 10µM
CCCCN1C(=O)C(CC(=O)NC2CCCC2)CC(C(=O)N2CCOCC2)=C1C (stereo not given)	none (no result: HCV inh)
Cn1cc(S(=O)(=O)N2CCCCC2)cc1C(=O)Nc1cccc(C#N)c1	none (no result: HCV inh)
CN(C(=O)c1sc2nc(N3CCOCC3)c3c(c2c1N)CCCC3)c1ccccc1	HCV inh 11µM
C#Cc1cccc(C(=O)NCc2nc(-c3cccc(NC(=O)c4ccccn4)c3)oc2C)c1	none (no result: HCV inh)
